Source: PubChem BioAssay (Tox21)
Values joined by “and” are separate entries in the source; they are usually repeats but may differ in a detail not shown here. Identical values can stand only once. Results filed as inconclusive are left out. The source holds several records for some structures; these can differ, active in one and inactive in another. Active and inactive are the calls of the source. Unless noted, calls follow the shape of the dose curve; as a rule, active = well fitted curve in the direction sought with a large enough effect in the repeat runs; inconclusive = weak or mixed curves; inactive = no such curve, though single readings can be large; an effect the other way counts as inactive or inconclusive.

Experiments:
[1] = qHTS assay to identify small molecule antagonists of the peroxisome proliferator-activated receptor delta (PPARd) signaling pathway - cell viability counter screen (AID 743213); also: nearly all actives have a fitted effect of over 50% in size; also: potency is read from the fitted curve at half-maximal effect
Procedure, shortened: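 Viability counter-screen, qHTS format: PPARd-bla HEK293H, L165041 300 nM final, 17 h compound exposure at 37 C, CellTiter-Glo luminescence after 30 min RT.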

[2] = qHTS assay to identify small molecule agonists of the farnesoid-X-receptor (FXR) signaling pathway - cell viability counter screen (AID 743218); also: nearly all actives have a fitted effect of over 45% in size; also: potency is read from the fitted curve at half-maximal effect
Procedure, shortened: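 Same-well cytotoxicity check on FXR-UAS-bla HEK 293T cells: 5 h attachment, 16 h compound at 37 C, CellTiter-Glo luminescence read at room temperature after 30 min.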

[3] = qHTS assay to identify small molecule antagonists of the farnesoid-X-receptor (FXR) signaling pathway - cell viability counter screen (AID 743221; active = well fitted cell-killing curve with a large enough effect in the repeat runs, not every such curve was filed as active; also: nearly all actives have a fitted effect of over 50% in size; also: potency is read from the fitted curve at half-maximal effect)
Procedure, shortened: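 GeneBLAzer FXR-UAS-bla HEK 293T cells, compound plus chenodeoxycholic acid (50 uM final), 16 h at 37 C. CellTiter-Glo added to the same wells after the beta-lactamase read; luminescence read after 30 min at room temperature as viability.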

[4] = qHTS assay to identify small molecule agonists of the vitamin D receptor (VDR) signaling pathway - cell viability counter screen (AID 743224); also: nearly all actives have a fitted effect of over 50% in size; also: potency is read from the fitted curve at half-maximal effect
Procedure, shortened: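 Counter screen for cytotoxicity: VDR-bla cells at 2,000 cells/well, 16 h compound exposure, then CellTiter-Glo luminescence after the beta-lactamase measurement.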

[5] = qHTS assay to identify small molecule antagonists of the vitamin D receptor (VDR) signaling pathway - cell viability counter screen (AID 743225); also: nearly all actives have a fitted effect of over 50% in size; also: potency is read from the fitted curve at half-maximal effect
Procedure, shortened: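 VDR-UAS-bla HEK 293T cells were plated and incubated 4 h at 37C, then dosed with compound plus 3 nM (final) 1-alpha,25-dihydroxyvitamin D3 for 16 h. After the 2 h beta-lactamase read, viability in the same wells was read as CellTiter-Glo luminescence after 30 min at room temperature.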

[6] = qHTS assay to identify small molecule agonists of the endoplasmic reticulum stress response signaling pathway - cell viability counter screen (AID 1159517; calls by dose curve; also: nearly all actives have a fitted effect of over 50% in size; also: potency is read from the fitted curve at half-maximal effect)
Procedure, shortened: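 In parallel with the ESRE reporter read, cytotoxicity was scored by CellTiter-Glo luminescence (30 min, room temperature) on HeLa ESRE-bla cells dosed for 5 hr.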

[7] = qHTS assay to identify small molecule agonists of the AP-1 signaling pathway - cell viability counter screen (AID 1159525; calls by dose curve; also: nearly all actives have a fitted effect of over 55% in size; also: potency is read from the fitted curve at half-maximal effect)
Procedure, shortened: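 Same-well cytotoxicity counter screen of the Tox21 10K library in ME-180 cells. The readout is ATP-dependent luminescence after 5 h compound treatment. Data are normalised to DMSO and tetra n-octyl ammonium bromide controls.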

[8] = qHTS assay to identify small molecule agonists of the RXR signaling pathway - cell viability counter screen (AID 1159529); also: nearly all actives have a fitted effect of over 50% in size; also: potency is read from the fitted curve at half-maximal effect
Procedure, shortened: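 RXR-alpha-UAS-bla HEK 293T cells in medium with 2% charcoal-stripped FBS were pre-incubated 5 hr, then compound-treated 16 hr at 37 C. Viability was read by CellTiter-Glo luminescence in the same wells as the beta-lactamase assay, with tetraoctyl ammonium bromide as positive control.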

[9] = qHTS assay to identify small molecule antagonists of the retinoid acid receptor (RAR) signaling pathway - cell viability counter screen (AID 1159551); also: nearly all actives have a fitted effect of over 35% in size; also: potency is read from the fitted curve at half-maximal effect
Procedure, shortened: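 Measured by luminescent ATP detection, viability reflects C3RL4 cells treated 6 h at 37 C with test chemicals in the presence of 1 uM (final) retinol.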

[10] = target: Peroxisome proliferator-activated receptor delta (Homo sapiens) (UniProt Q03181); assay: qHTS assay to identify small molecule agonists of the peroxisome proliferator-activated receptor delta (PPARd) signaling pathway (AID 743212; calls by dose curve)
Chain of Peroxisome proliferator-activated receptor delta (Homo sapiens) (Q03181 whole entry, looked up): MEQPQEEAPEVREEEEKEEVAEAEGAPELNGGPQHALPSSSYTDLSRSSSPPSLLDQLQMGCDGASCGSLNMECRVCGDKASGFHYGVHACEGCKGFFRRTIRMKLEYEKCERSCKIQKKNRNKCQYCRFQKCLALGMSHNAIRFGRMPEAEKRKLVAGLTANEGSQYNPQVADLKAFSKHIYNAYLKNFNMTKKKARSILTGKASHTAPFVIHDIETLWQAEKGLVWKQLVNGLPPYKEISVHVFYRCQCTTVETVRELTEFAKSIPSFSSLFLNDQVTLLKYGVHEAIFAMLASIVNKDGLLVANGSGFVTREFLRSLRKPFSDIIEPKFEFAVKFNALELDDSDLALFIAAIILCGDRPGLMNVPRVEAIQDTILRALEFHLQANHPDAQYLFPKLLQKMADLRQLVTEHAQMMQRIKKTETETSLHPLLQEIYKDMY
Procedure, shortened: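 Tox21 library screened in GeneBLAzer PPARd UAS-bla HEK293H cells. After compound treatment at 37 C, a FRET-based beta-lactamase substrate was applied for 2 h and fluorescence recorded.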

[11] = target: Peroxisome proliferator-activated receptor delta (Homo sapiens) (UniProt Q03181); assay: qHTS assay to identify small molecule antagonists of the peroxisome proliferator-activated receptor delta (PPARd) signaling pathway (AID 743215; active = well fitted inhibition curve with a large enough effect in the signal ratio in the repeat runs, not every such curve was filed as active; the % refers to the signal ratio;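 also: cells stimulated with agonist L165041 at 300 nM final during compound exposure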; also: potency is read from the fitted curve at half-maximal effect)
Procedure, shortened: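 Screen format: qHTS, antagonist mode. HEK293H PPARd-bla cells received compound and 300 nM L165041 (final), 17 h, 37 C. Beta-lactamase detected via FRET substrate fluorescence, 2 h, room temperature.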

[12] = target: Bile acid receptor (Homo sapiens) (UniProt Q96RI1); assay: qHTS assay to identify small molecule antagonists of the farnesoid-X-receptor (FXR) signaling pathway (AID 743217; active = well fitted inhibition curve with a large enough effect in the signal ratio in the repeat runs, not every such curve was filed as active; the % refers to the signal ratio; also: potency is read from the fitted curve at half-maximal effect)
Chain of Bile acid receptor (Homo sapiens) (Q96RI1 whole entry, looked up): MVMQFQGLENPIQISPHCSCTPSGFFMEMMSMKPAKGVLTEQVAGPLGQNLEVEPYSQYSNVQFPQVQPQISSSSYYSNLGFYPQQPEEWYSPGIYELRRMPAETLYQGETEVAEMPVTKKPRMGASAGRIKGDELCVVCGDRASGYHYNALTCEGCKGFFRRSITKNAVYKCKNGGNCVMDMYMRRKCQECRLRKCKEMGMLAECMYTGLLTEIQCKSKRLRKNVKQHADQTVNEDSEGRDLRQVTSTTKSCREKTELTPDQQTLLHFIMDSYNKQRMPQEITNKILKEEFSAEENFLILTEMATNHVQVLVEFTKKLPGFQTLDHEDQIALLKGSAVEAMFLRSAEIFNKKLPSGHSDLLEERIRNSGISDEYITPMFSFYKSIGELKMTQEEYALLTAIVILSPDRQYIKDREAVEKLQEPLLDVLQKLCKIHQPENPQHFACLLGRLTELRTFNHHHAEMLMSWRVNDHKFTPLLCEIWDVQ
Procedure, shortened: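 Quantitative HTS, beta-lactamase reporter format: FXR-UAS-bla HEK 293T cells co-treated 16 h at 37 °C with compounds and 50 uM final chenodeoxycholic acid, then read by B/G FRET fluorescence.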

[13] = target: Vitamin D3 receptor (Homo sapiens) (UniProt P11473); assay: qHTS assay to identify small molecule agonists of the vitamin D receptor (VDR) signaling pathway (AID 743222; calls by dose curve)
Chain of Vitamin D3 receptor (Homo sapiens) (P11473 whole entry, looked up): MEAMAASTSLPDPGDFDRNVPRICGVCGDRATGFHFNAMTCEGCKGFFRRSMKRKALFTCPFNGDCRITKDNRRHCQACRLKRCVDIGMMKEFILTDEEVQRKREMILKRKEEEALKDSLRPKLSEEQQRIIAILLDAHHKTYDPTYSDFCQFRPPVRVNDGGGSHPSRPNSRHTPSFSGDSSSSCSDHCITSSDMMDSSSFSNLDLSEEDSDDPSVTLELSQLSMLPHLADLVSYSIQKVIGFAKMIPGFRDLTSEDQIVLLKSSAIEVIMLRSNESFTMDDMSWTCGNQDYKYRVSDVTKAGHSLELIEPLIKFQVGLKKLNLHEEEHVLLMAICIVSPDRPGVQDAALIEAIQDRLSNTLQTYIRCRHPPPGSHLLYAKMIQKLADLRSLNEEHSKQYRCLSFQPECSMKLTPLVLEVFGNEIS
Procedure, shortened: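 Using LiveBLAzer B/G FRET detection, agonism was scored in VDR-bla cells exposed overnight (16 h, 37C) to DMSO-dissolved compounds; substrate incubation was 2 h at room temperature.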

[14] = target: Vitamin D3 receptor (Homo sapiens) (UniProt P11473); assay: qHTS assay to identify small molecule antagonists of the vitamin D receptor (VDR) signaling pathway (AID 743223; active = well fitted inhibition curve with a large enough effect in the signal ratio in the repeat runs, not every such curve was filed as active; the % refers to the signal ratio)
Procedure, shortened: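 VDR-bla cells were treated with compound plus 3 nM final 1alpha,25-dihydroxyvitamin D3 for 16 h at 37C. Beta-lactamase reporter read by B/G FRET substrate fluorescence after 2 h at room temperature. qHTS format.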

[15] = target: Nuclear receptor ROR-gamma (Homo sapiens) (UniProt P51449); assay: qHTS assay to identify small molecule antagonists of the retinoid-related orphan receptor gamma (ROR-gamma) signaling pathway (AID 1159521; also: nearly all actives have a fitted effect of over 50% in size; also: potency is read from the fitted curve at half-maximal effect)
Procedure, shortened: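 Tet-on ROR-gamma CHO cells with ROR response element-luciferase reporter; compounds added 2 hr before 1 uM doxycycline induction, then 16 hr at 37 C. Antagonism scored as decreased ONE-Glo luminescence.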

[16] = qHTS assay to identify small molecule antagonists of the retinoid-related orphan receptor gamma (ROR-gamma) signaling pathway - cell viability counter screen (AID 1159520); also: nearly all actives have a fitted effect of over 50% in size; also: potency is read from the fitted curve at half-maximal effect
Procedure, shortened: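 Tet-on ROR gamma CHO cells were given compounds for 2 hr, then doxycycline hyclate at 1 uM final, and incubated 16 hr at 37 C. Viability was measured as ATP content by CellTiter-Glo luminescence.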

[17] = target: Bile acid receptor (Homo sapiens) (UniProt Q96RI1); assay: qHTS assay to identify small molecule agonists of the farnesoid-X-receptor (FXR) signaling pathway (AID 743220; active = well fitted activation curve with a large enough effect in the signal ratio in the repeat runs, not every such curve was filed as active; the % refers to the signal ratio; also: potency is read from the fitted curve at half-maximal effect)
Procedure, shortened: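 FXR-UAS-bla HEK 293T cells carrying a UAS-driven beta-lactamase reporter were plated for 5 h at 37C/5% CO2, then exposed to DMSO-dissolved Tox21 10K compounds for 16 h at 37C. A LiveBLAzer B/G FRET substrate was loaded for 2 h at room temperature before fluorescence reading.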

[18] = target: Retinoic acid receptor RXR-alpha (Homo sapiens) (UniProt P19793); assay: qHTS assay to identify small molecule agonists of the RXR signaling pathway (AID 1159527; calls by dose curve; also: nearly all actives have a fitted effect of over 35% in size; also: potency is read from the fitted curve at half-maximal effect)
Chain of Retinoic acid receptor RXR-alpha (Homo sapiens) (P19793 whole entry, looked up): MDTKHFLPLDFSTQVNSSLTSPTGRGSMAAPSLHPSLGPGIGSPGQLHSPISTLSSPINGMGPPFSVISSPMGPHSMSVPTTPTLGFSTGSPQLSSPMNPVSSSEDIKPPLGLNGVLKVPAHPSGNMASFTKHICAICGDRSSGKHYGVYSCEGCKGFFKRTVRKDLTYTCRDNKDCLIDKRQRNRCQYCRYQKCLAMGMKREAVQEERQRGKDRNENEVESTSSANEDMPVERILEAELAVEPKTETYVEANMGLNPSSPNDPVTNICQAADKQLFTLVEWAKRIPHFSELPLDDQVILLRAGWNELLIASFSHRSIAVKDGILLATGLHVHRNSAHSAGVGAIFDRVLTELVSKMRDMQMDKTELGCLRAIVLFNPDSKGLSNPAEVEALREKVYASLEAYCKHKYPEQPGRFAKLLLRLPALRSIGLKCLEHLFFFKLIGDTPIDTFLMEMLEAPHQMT
Procedure, shortened: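 GeneBLAzer RXR-alpha-UAS-bla HEK 293T cells in 2% charcoal-stripped FBS medium were exposed to compounds for 16 hr at 37 C in agonist mode. Beta-lactamase reporter read as 460/530 nm FRET ratio after 2 hr substrate loading.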

[19] = qHTS assay to identify small molecule agonists of the AP-1 signaling pathway (AID 1159526; calls by dose curve)

Measured: Potency

CCCOc1sc(C(=O)N2CCC(c3cc(CN)ccc3F)CC2)c(C)c1Br
active: [1] 17.9 µM | [2] 25.2 µM | [3] 50.4 µM | [4] 35.7 µM | [5] 35.7 µM | [6] 44.9 µM | [7] 44.9 µM | [8] 17.9 µM | [9] 62.8 µM

Nc1cc(Cl)c([N+](=O)[O-])cc1O
not listed: [16] | [17] | [18] | [19]
inactive: all other assays above

C[n+]1c2cc(N)ccc2cc2ccc(N)cc21 (tested in a mixture with another compound)
inactive: [3] | [6] | [7]
active: [2] 15 µM

Cc1oc(-c2ccccc2)nc1CCOc1ccc(C[C@H](Nc2ccccc2C(=O)c2ccccc2)C(=O)O)cc1
inactive: [9]
active: [1] 21.9 µM | [2] 34.7 µM | [4] 21.9 µM | [5] 19.5 µM | [6] 54.9 µM | [16] 61.1 µM

Clc1ccc(C(Cn2ccnc2)OCc2c(Cl)cccc2Cl)c(Cl)c1 (configuration not stated)
inactive: [13] | [5] | [6] | [9]
active: [12] 21.1 µM | [2] 21.1 µM | [17] 10.6 µM | [3] 26.6 µM | [4] 33.5 µM | [15] 13.3 µM | [8] 26.8 µM

CC1=C(/C=C/C(C)=C/C=C/C(C)=C\C=O)C(C)(C)CCC1
active: [2] 46.4 µM | [4] 41.3 µM | [6] 41.3 µM | [16] 57.9 µM | [18] 0.328 µM | [8] 52 µM
inactive: [9]

CCC(C)c1cc([N+](=O)[O-])cc([N+](=O)[O-])c1OC(=O)OC(C)C (configuration not stated)
inactive: [7]
active: [4] 54.9 µM | [5] 34.7 µM | [6] 34.7 µM | [16] 61.1 µM

N#CSCSc1nc2ccccc2s1
inactive: [2]
active: [1] 4.9 µM | [4] 12.3 µM | [5] 15.5 µM | [6] 12.3 µM | [16] 4.33 µM | [7] 43.6 µM | [9] 61.1 µM

COc1cc(C=C2CCC/C(=C\c3ccc(O)c(OC)c3)C2=O)ccc1O
active: [1] 33.5 µM | [2] 21.1 µM | [3] 23.7 µM | [16] 29.8 µM | [7] 26.8 µM
inactive: [6] | [9]

Cc1ccc(-n2[nH]c(C)c(N=Nc3cccc(-c4cccc(C(=O)O)c4)c3O)c2=O)cc1C
inactive: [1] | [17] | [3] | [4] | [5] | [6] | [18] | [9]
active: [7] 26.8 µM

CC(C)(C)c1cc(/C=C2\SC(=N)NC2=O)cc(C(C)(C)C)c1O
inactive: [7] | [9]
active: [1] 54.9 µM | [2] 43.6 µM | [4] 49 µM | [5] 43.6 µM | [6] 54.9 µM

Cc1occc1SSc1ccoc1C
not listed: [4] | [9] | [11] | [13] | [16] | [17] | [18] | [19]
inactive: all other assays above

O=C(NO)c1ccccc1
inactive: [4] | [6] | [16] | [7] | [9]

CN(C)CCCN1c2ccccc2CCc2ccccc21
19.5 µM (active) and inactive: [2]
active: [1] 24.5 µM and 26.6 µM
inactive: [3] | [4] | [5] | [6] | [16] | [7] | [8] | [9]

C[C@@]12C(=O)OC(=O)[C@]1(C)C1CCC2O1
inactive: [6] | [8]
active: [1] 8.41 µM | [2] 11.9 µM | [3] 13.3 µM | [16] 4.22 µM

Cc1cc(Nc2ccc(O)cc2)ccc1N
not listed: [2] | [8] | [9] | [12] | [13] | [15] | [16] | [19]
inactive: all other assays above

NC(=O)c1nc(-c2cccc(-c3cc(F)ccc3OCC(F)(F)C(F)(F)F)c2)n[nH]1
active: [11] 54.9 µM | [4] 43.6 µM | [6] 61.6 µM | [15] 34.4 µM
inactive: [17] | [13]

O=Nc1ccc(NO)cc1
inactive: [10] | [1] | [2] | [3] | [4] | [5] | [6] | [7] | [18] | [8]

CCCCCCCCCCOCC(O)CN (configuration not stated)
active: [1] 29.8 µM | [2] 33.5 µM | [6] 21.3 µM
inactive: [19]

CCCSS/C(CCO)=C(\C)N(C=O)Cc1cnc(C)nc1N
inactive: [1] | [2] | [3] | [13] | [4] | [5] | [6] | [15] | [19] | [9]

CCCCCCC(C)OC(=O)COc1nc(F)c(Cl)c(N)c1Cl (configuration not stated)
inactive: [10] | [11] | [2] | [3] | [13]
active: [4] 43.6 µM | [5] 49 µM | [6] 54.9 µM | [7] 49 µM | [8] 34.7 µM
